Measurements as given in ChEMBL document CHEMBL1157539, “Thousands of chemical starting points for antimalarial lead identification” (Nature, 2010).

test system: Plasmodium falciparum; test: GSK_TCMDC: Inhibition of Plasmodium falciparum 3D7 in whole red blood cells, using parasite LDH activity as an index of growth. Test compounds present at 2uM; type: functional

SMILES	Inhibition [%]
Nc1c2ccccc2nc2ccc(-c3ccccc3)cc12	100
CC(CN1CCN(C)CC1)C(=O)Nc1cccc(-c2ccc(-c3nc4cc(C(F)(F)F)ccc4[nH]3)cc2)c1 (stereo not given)	100
Cc1nc2nc(N)nc(N)c2c(C)c1Cc1ccc(O)cc1.Cl	94
Cc1cccc2nc(-c3cccc(-c4cccc(NC(=O)Nc5ccccc5)c4)c3)[nH]c12	100
O=C(/C=C/c1ccc(Cl)c(Cl)c1)NCCCCCN1CCC(NC(=O)Nc2ccc(F)c(F)c2)CC1	99
CCN(CC)CCN1C(=O)c2oc3ccc(Cl)cc3c(=O)c2C1c1ccc(SC)cc1 (stereo not given)	98
Cc1cc2ncn(-c3nccc(NCc4ccc(F)cc4)n3)c2cc1C.O=C(O)C(F)(F)F	98
O=C(Cc1ccc(Cl)cc1)Nc1cc(Cl)ccc1Cn1cnc(N2CCNCC2)cc1=O.O=C(O)C(F)(F)F	97
CCNc1cc(-c2cccc(OC)c2)nc(Nc2ccc(F)cc2)n1	87
O=C(NCCc1ccccc1)N(Cc1ccc(-c2cccc(CN3CCNCC3)c2)cc1)C1CCN(Cc2ccccc2)CC1.O=C(O)C(F)(F)F	90
CCOC(=O)CNCC(=O)c1ccc(OCc2ccccc2)cc1.Cl	95
COc1ccc(CCNCC(O)c2cccc(Br)c2)c(Cl)c1OC.Cl (stereo not given)	87
CCN(CC)CCN(Cc1ccc(-c2ccc(C(F)(F)F)cc2)cc1)C(=O)Cn1c(CCc2cccc(F)c2F)cc(=O)c2c1CCCC2.O=C(O)C(O)C(O)C(=O)O	100
CC(C)CC(C)NC(=O)C1Cc2c([nH]c3cc(Cl)ccc23)C2(CCN(CCc3ccccc3)CC2)N1 (stereo not given)	95
O=C(c1ccc([N+](=O)[O-])o1)N1CCN(c2nc3c(F)cc(F)cc3s2)CC1	93
COc1ccc2nc3ccccc3c(NCCN3CCN(C)CC3)c2c1	81
COc1ccc(C(=O)CCC(=O)N(CCC2CCCN2C)Cc2ccc(-c3ccc(CNCCc4ccc(S(C)(=O)=O)cc4)cn3)cc2)cc1F.O=C(O)C(F)(F)F (stereo not given)	93
Cn1nc(-c2ccc(NC(=O)Nc3cc(C(F)(F)F)cc(C(F)(F)F)c3)c(F)c2)c2cnc(NCCN3CCOCC3)nc21.O=C(O)C(F)(F)F	94
CCOC(=O)c1cn(CC)c2cc(N3CCCCCC3)c(F)cc2c1=O	94
COc1ccc(NC(=O)Nc2cccc(-c3cccc(-c4nc5ccccc5[nH]4)c3)c2)cc1	100

SMILES	Inhibition [%]
CS(=O)(=O)O.FC(F)(F)COc1c(CNCCCCCCNCc2ccc3ccccc3c2OCC(F)(F)F)ccc2ccccc12	100
COc1ccc2ncc(F)c(CCN3CC[C@H](NC(=O)c4ccc5c(n4)NC(=O)CS5)[C@H](O)C3)c2n1.Cl	88
COc1ccc2[nH]ccc(=NN=Cc3cccc(F)c3)c2c1	100
O=c1cc(NCCC(CNCc2ccoc2)NCc2cc(Br)cc(Br)c2)[nH]c2ccccc12 (stereo not given)	92
COc1ccc(F)cc1-c1ccc(C(=O)N2CCCN(c3ccc(C(F)(F)F)cn3)CC2)cc1	100
CN(C)c1ccc(-c2ccc(C(=O)NC3CCN(Cc4ccc(C(C)(C)C)cc4)CC3)s2)cc1.O=C(O)C(F)(F)F	95
O=C(Nc1cccc(-c2nn3ncccc3c2-c2ccnc(Nc3cccc(C(F)(F)F)c3)n2)c1)c1c(F)cccc1F	97
CCN(CC)CCCC(C)Nc1c2ccccc2nc2ccc3ccccc3c12.Cl (stereo not given)	100
Cc1noc(C)c1CN1Cc2ccccc2OC2(CCN(Cc3c[nH]c4cnccc34)CC2)C1.O=C(O)C(F)(F)F	89
CCC[C@@H]([C@@H](CC(C)C)C(=O)N[C@H](C(=O)Nc1nccs1)C(C)(C)SCCNC(=O)OCC)N(O)C=O	95
COc1cc2nc(N3CCC(CCCC4CCNCC4)CC3)nc(NCc3ccccn3)c2cc1OC.O=C(O)C(F)(F)F	100
O=C(/C=C/c1ccc(Cl)c(Cl)c1)NCCCCCN1CCC(C(=O)Nc2cccc(Cl)c2)CC1	100
COc1ccc(Cl)cc1N1CCN(CCCNC(=O)c2ccc(-c3nc4cc(Cl)c(F)cc4[nH]3)cc2)CC1	100
CNC(=O)Cc1ccc(C(=O)Nc2cccc(-c3csc(-c4nc5ccccc5[nH]4)c3)c2)cc1	95
O=C(Nc1cccc(CN2CCCN(CCc3ccccc3)CC2)c1)c1ccc(Cl)c(Cl)c1.O=C(O)C(F)(F)F	86
COc1cccc(Nc2nccc(-c3c(-c4cccc(NC(=O)c5c(F)cccc5F)c4)nn4ccccc34)n2)c1	98
COc1ccc(N2CCN(CCCCNC(=O)c3ccc(NC(=O)c4ccc(Cl)cc4)cc3)CC2)c(C)c1	100
CN1CCN(CCCCCNc2c3ccccc3nc3ccccc23)CC1.Cl	99
CC1(C)NC(=N)N=C(NOCC=Cc2ccccc2)N1	98
O=C(/C=C/c1ccc(Cl)c(Cl)c1)NCCCCCN1CCCC(CNC(=O)c2sc3ccccc3c2Cl)C1 (stereo not given)	98
